COUP-TFII inh – inhibitors of human COUP-TFII (NR2F2). HEK293T NGFI-A luciferase reporter, luminescence. 370,000 compounds, 0.7% hits. inhibition, % at 8.6 µM. P24468. AID 686940;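 active = inhibition above a per-plate cutoff, mean inhibition of test wells between control levels plus 3 SD, cut at about 38% in these data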;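 also: cells cotransfected with COUP-TFII expression vector driving the NGFI-A reporter; 0% = median of COUP-TF2 test wells and 100% = reporter-only cells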
GalR3 antagonist – blocks the human galanin receptor 3 | inhibition, % at 3 µM | O60755 | AID 651719 | HEK293 GalR3-CNG cAMP membrane potential fluorescence; galR3 body fused to GalR1 C-terminus | 360,000 compounds, 0.44% hits;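 active = inhibition above the screen-wide average plus 3 SD, cut at about 13% in these data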;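 also: forskolin and galanin both at EC90 stimulate the cells; cAMP rise reported by CNG channel membrane potential dye signal; 0% = forskolin plus galanin with DMSO and 100% = forskolin alone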
SRC3 inh – human NCOA3 inhibition. HEK293 GAL4-SRC3 luciferase reporter, luminescence. inhibition, % at 3.6 µM. 360,000 compounds, 0.17% hits. AID 588352;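 active = inhibition above a per-campaign cutoff, the mean of all compounds plus 3 SD, cut at about 60% in these data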;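 also: 0% = DMSO-treated cells and 100% = gossypol-treated cells at 36 µM; higher means less SRC3-driven luciferase light from the GAL4 reporter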
NCOA1 inh – inhibits human SRC1 coactivator; inhibition, % at 3.6 µM; Q15788; AID 588354; HEK293 GAL4-SRC1 luciferase reporter, luminescence; 360,000 compounds, 0.12% hits;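 active = inhibition above the campaign mean plus 3 SD, with each screening campaign given its own cutoff, cut at about 60% in these data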;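 also: 0% = DMSO treated cells and 100% = gossypol at 36 µM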
SRC2 inh – human SRC2 (NCOA2) inhibition; 370,000 compounds, 0.17% hits; AID 651957; inhibition, % at 9 µM; HEK293 GAL4-SRC2 luciferase reporter, luminescence;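 active = inhibition above the mean inhibition of all tested compounds plus 3 SD, set per campaign, cut at about 52% in these data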;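 also: 0% = DMSO treated cells and 100% = cells given Gossypol at 36 µM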
NR5A2 inv ag – NR5A2 inverse agonism in reporter assay. inhibition, % at 3.6 µM. HEK293T StAR-luciferase reporter, LRH-1 transfected, 24 h. 360,000 compounds, 0.13% hits. AID 602396;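 active = inhibition above the mean inhibition of all tested compounds plus 3 SD, cut at about 73% in these data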;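 also: 0% = DMSO wells and 100% = reporter-only cells lacking LRH-1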
GalR3 antag conf – GalR3 (human) antagonism, confirmation. shares compounds with GalR3 antagonist. HEK293 GalR3 CNG cAMP biosensor, membrane potential fluorescence; galR3 fused to GalR1 carboxy tail; challenged with forskolin and galanin at EC90. inhibition, % at 3 µM. 1,600 compounds, 59% hits. AID 652245;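 active = inhibition above the primary screen's cutoff, the mean inhibition of all screened compounds plus 3 SD, cut at about 13% in these data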;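 also: 0% = forskolin plus galanin and 100% = forskolin alone with DMSO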
CNG parental – acts as nonspecific agonist in parental HEK-CNG cells; shares compounds with GalR3 antagonist; HEK293-CNG parental cells, cAMP membrane potential fluorescence; normalised: DMSO wells 0%, forskolin wells 100%; activation, % at 3 µM; 1,600 compounds, 10% hits; in the data active = activation above about 1.3%
VP16 Luc counter – VP16 inhibition counter-screen for COUP-TFII; shares compounds with COUP-TFII inh; HEK293 Gal4-VP16 luciferase reporter, luminescence; inhibition, % at 8.5 µM; 2,500 compounds, 25% hits; in the data active = inhibition above about 13%
COUP-TFII conf – confirmation of human COUP-TFII (NR2F2) inhibitors; shares compounds with COUP-TFII inh; HEK293 NGFI-A luciferase reporter, luminescence; inhibition, % at 8.5 µM; 2,500 compounds, 45% hits;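 active = mean inhibition over three repeats above a set limit taken from the earlier primary screen, cut at about 38% in these data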;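 also: 100% = cells given the luciferase reporter alone without the COUP-TF2 vector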
The depositor's hits bear a star; / = no result shown. Compounds with a hit are over-represented: about 1.1% of the library has one in this group of screens.

SMILES	COUP-TFII inh	GalR3 antagonist	SRC3 inh	NCOA1 inh	SRC2 inh	NR5A2 inv ag	GalR3 antag conf	CNG parental	VP16 Luc counter	COUP-TFII conf
Cc1ccc(S(=O)(=O)N2CCC(C(=O)N3CCN(c4ccccn4)CC3)CC2)cc1C	8	-4	-8	1	22	-5	/	/	/	/
COc1ccc(CNC(=O)c2cc3c(C)nc4ccccc4c3o2)c(OC)c1	/	/	-10	36	/	43	/	/	/	/
COc1ccc(CNC(=O)c2sc(=O)n(Cc3ccc(C)cc3)c2C)cc1OC	11	-4	15	3	-3	-8	/	/	/	/
O=C(Nc1ccncc1)c1ccc(Cl)c(S(=O)(=O)N2CCCC2)c1	46*	-6	10	-3	-5	24	/	/	-2	14
Fc1ccc(CN2CCN(c3ncc(Cc4ccccc4)cn3)CC2)c(Cl)c1	51*	82*	/	/	24	/	109*	0	6	47*
O=C(/C=C/c1ccccc1)N/C(=C/c1ccccc1)C(=O)NCCO	0	-2	21	-27	16	1	/	/	/	/
COCC(COS(N)(=O)=O)Cc1ccccc1 (stereo not drawn)	10	/	-12	-5	-9	2	-3	0	/	/
Cc1cc(NNC(=O)c2cccc(C(F)(F)F)c2)nc2c1c(C)nn2C	50*	-9	20	12	24	34	/	/	-2	43*
CN(C)S(=O)(=O)c1cccc(NC(=O)CC23CC4CC(CC(C4)C2)C3)c1	8	-3	-2	0	13	4	/	/	/	/
Cc1nn(Cc2ccccc2)c(C)c1/C=N/NC(=O)CNc1cccc(C(F)(F)F)c1	1	-3	9	-13	20	5	/	/	/	/
CCOC(=O)c1ccc(NC(=O)c2ccc(CN3CCOCC3)cc2)cc1	50*	94*	32	11	17	25	110*	0	-4	38*
CCN(CC)C(=O)OCCc1cc2ccccc2c(=O)o1	-18	/	-17	-4	-7	-8	1	0	/	/
Cc1ccc(NC(=O)CNCC2CCCCC2)cc1S(=O)(=O)N(C)C	5	-5	8	-1	-7	9	/	/	/	/
O=C(Cc1ccc(Cl)cc1Cl)Nc1ccncc1Cl	40*	45*	21	27	21	60	67*	1	5	42*
Cc1csc2ncnc(NC3CCN(Cc4ccccc4)CC3)c12	59*	96*	20	-2	23	38	108*	0	7	59*
O=C(NNC(=O)c1ccccc1O)c1ccc(Cl)c(S(=O)(=O)N2CCc3ccccc32)c1	48*	29*	19	28	-9	16	60*	-2	0	39*
C=CCn1c(SC)nnc1-c1ccc2ncccc2c1	7	-4	-14	3	-6	-10	/	/	/	/
O=C(NCC1CCCO1)c1ccc(CS(=O)(=O)c2ccc(Br)cc2)o1 (stereo not drawn)	8	-2	-6	-24	15	0	/	/	/	/
COc1ccc(C2SCC(=O)N2CCc2ccc(OC)c(OC)c2)cc1 (stereo not drawn)	43*	-8	27	11	19	26	/	/	-3	19
Cc1ccc(NS(=O)(=O)c2ccc(NC(=O)N3CCCCC3)cc2)cc1	18	-4	3	4	20	10	/	/	/	/
O=C(N/N=C/c1ccc(O)cc1)NC12CC3CC(CC(C3)C1)C2	-3	-9	2	-4	14	-7	/	/	/	/
